Measured values taken from PubChem BioAssay.
For part of these data: Measured potencies and affinities stand elsewhere. The source made the active and inactive calls. Unless noted, the rule behind the calls is not given here.

What was measured:
[1] = test system: XIP peptide (Xip251-270) binding; assay: XIP fragment 251-270 binding compounds – biochemical, small-molecule microarray, fluorescence 635/667 nm, 0.1 µg/mL protein, primary screen (AID 1182); details: fluorescent protein binding, 635 nm; higher = more signal, called active from +8 up or from −8 down unless noted
[2] = test system: XIP peptide (Xip251-270); assay: compounds binding XIP fragment 251-270 – biochemical, small-molecule microarray, fluorescence 635/667 nm, 0.5 µg/mL protein, primary screen (AID 1183); details: fluorescence 635 nm, higher = more signal
[3] = blood-stage malaria parasite viability loss – strain 3D7, DAPI fluorescence, 100 nL, primary screen (AID 1184);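 note: parasites grown inside human red blood cells in medium with human serum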; details: P. falciparum 3D7 growth, 3 d, higher = more signal
[4] = molecular target: Homeobox protein Hox-A13 (Mus musculus) (UniProt Q62424); assay: disruptors of Hoxa13 oligonucleotide interaction – biochemical, fluorescence polarization, labeled oligonucleotide, primary screen (AID 1185); details: Hoxa13:DNA binding, 15 min; higher = more signal, called active from +8 up or from −8 down unless noted
Chain of Homeobox protein Hox-A13 (Mus musculus) (Q62424 whole entry, looked up): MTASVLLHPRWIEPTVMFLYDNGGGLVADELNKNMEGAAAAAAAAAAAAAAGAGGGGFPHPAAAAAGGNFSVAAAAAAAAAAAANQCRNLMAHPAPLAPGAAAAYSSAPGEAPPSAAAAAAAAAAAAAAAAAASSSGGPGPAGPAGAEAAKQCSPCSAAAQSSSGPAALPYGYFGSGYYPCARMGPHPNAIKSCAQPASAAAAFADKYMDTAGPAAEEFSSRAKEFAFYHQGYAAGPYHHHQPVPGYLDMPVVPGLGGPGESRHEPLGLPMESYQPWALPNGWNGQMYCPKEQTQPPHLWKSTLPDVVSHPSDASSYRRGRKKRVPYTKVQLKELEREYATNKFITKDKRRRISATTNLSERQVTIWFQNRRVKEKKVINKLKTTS

[5] = blockers of DNA damage checkpoint Chk1 activation – imaging, HeLa, hydroxyurea, phospho-Chk1 antibody, percent positive cells, primary screen (AID 1186); details: hydroxyurea-induced phospho-Chk1 immunofluorescence imaging, higher = more signal
[6] = blockers of DNA damage checkpoint Chk1 activation – imaging, HeLa, hydroxyurea, phospho-Chk1 nuclear intensity, primary screen (AID 1187); details: hydroxyurea-induced phospho-Chk1 immunofluorescence imaging, higher = more signal
[7] = molecular target: Adenosylmethionine-8-amino-7-oxononanoate aminotransferase (Mycobacterium tuberculosis (strain ATCC 25618 / H37Rv)) (UniProt P9WQ81); assay: inhibition of purified M. tuberculosis BioA – biochemical, plate reader, cherry-pick samples, dose response (AID 651683)
Chain of Adenosylmethionine-8-amino-7-oxononanoate aminotransferase (Mycobacterium tuberculosis (strain ATCC 25618 / H37Rv)) (P9WQ81 whole entry, looked up): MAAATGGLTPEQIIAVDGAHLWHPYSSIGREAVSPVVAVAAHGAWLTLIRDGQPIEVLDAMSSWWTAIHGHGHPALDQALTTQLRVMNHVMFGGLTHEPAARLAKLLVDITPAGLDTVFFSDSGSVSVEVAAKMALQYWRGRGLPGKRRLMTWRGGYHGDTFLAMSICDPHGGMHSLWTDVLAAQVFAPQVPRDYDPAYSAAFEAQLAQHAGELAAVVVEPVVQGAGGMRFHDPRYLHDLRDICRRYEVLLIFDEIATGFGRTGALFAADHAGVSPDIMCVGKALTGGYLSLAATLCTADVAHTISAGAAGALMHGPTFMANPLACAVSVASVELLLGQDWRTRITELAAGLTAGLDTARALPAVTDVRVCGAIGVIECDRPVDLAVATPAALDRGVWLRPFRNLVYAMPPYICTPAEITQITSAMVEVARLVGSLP

Row | SMILES | composite z-score [1] | composite z-score [2] | z-score [3] | z-score [4] | z-score [5] | z-score [6] | outcome [7]
1 | C[C@@H]1Cc2c(cnc3c2CN(C)CC3)CO1 | -0.422 (inactive) | 0.188 | -0.0396 | -2.8 (inactive) |  |  | 
2 | COC(=O)[C@H]1[C@H](c2ccccc2)C(=O)[C@]2(O)c3ccccc3O[C@@]12c1ccccc1 | -0.013 (inactive) | 0.364 | 0.332 | -0.116 (inactive) |  |  | 
3 | COc1cc2c(cc1O)C=[N+](C)CC2 | -1.21 (inactive) | -0.417 | -0.0765 | -2.14 (inactive) | -0.663 (inactive) | -0.875 (inactive) | 
4 | CCCc1cc2c(n1Cc1ccc(C)cc1)C(C)C1CN(C(=O)c3ccccc3)C(C)(C(=O)OC)C21 (stereo not given) | 0.707 (inactive) | 0.73 | -0.0901 | -2.8 (inactive) | -0.364 (inactive) | 0.0089 (inactive) | 
5 | COC(=O)[C@@]1(Cc2ccccc2)[C@H]2c3cc(C(=O)N(C)C)[nH]c3C[C@H]2CN1C(=O)c1ccccc1 | 0.665 (inactive) | -0.456 | 0.747 | -3.47 (inactive) | -0.493 (inactive) | -0.73 (inactive) | 
6 | CCCc1cc2c(n1Cc1cccc(Cl)c1)C(C)C1CN(C(=O)c3ccccc3)C(C)(C(=O)OC)C21 (stereo not given) | 1.12 (inactive) | -0.589 | -0.413 | -5.79 (inactive) | 0.251 (inactive) | 0.861 (inactive) | 
7 | COC(=O)[C@H]1C(=O)c2ccccc2O[C@@](C(=O)OC)(c2ccccc2)[C@@H]1c1ccccc1 | 0.107 (inactive) | 0.191 | -1.6 | -0.6 (inactive) |  |  | 
8 | CN1CCc2nc(CO)c(CO)cc2C1 | -0.102 (inactive) | -0.446 | -0.221 | -0.184 (inactive) |  |  | 
9 | CCCC=C(CCC)[C@@H](NP(=O)(c1ccccc1)c1ccccc1)c1ccccc1 | 0.147 (inactive) | 0.158 | -0.81 | -1.64 (inactive) | 0.17 (inactive) | 0.404 (inactive) | 
10 | CN1CCC(c2ccc(CO)cc2)=CC1c1cccs1 (stereo not given) | 0.219 (inactive) | 0.171 | -1.99 | -4.11 (inactive) | 0.126 (inactive) | -0.0255 (inactive) | 
11 | CCCc1cc2c(n1CCO)C(C)C1CN(C(=O)c3ccccc3)C(C)(C(=O)OC)C21 (stereo not given) | 0.26 (inactive) | 0.719 | 0.119 | -4.02 (inactive) | 1.28 (inactive) | 1.1 (inactive) | 
12 | CN1CCC(c2ccc(CO)cc2)=CC1C1CC1 (stereo not given) | -0.809 (inactive) | 0.005 | -0.0622 | -1.39 (inactive) | 0.738 (inactive) | 0.657 (inactive) | 
13 | COC(=O)[C@@]1(Cc2ccc(F)cc2)[C@H]2c3cc(C(=O)N(C)C)[nH]c3C[C@H]2CN1C(=O)c1ccccc1 | 0.614 [setting not given] (inactive) | 0.17 | 0.412 | -4.26 [setting not given] (inactive) | 1.11 (inactive) | 0.831 (inactive) | 
14 | c1ccc(-c2cc3c(nc2-c2ccccc2)CCNC3)cc1 | 0.236 (inactive) | 0.0762 | -0.295 | -0.372 (inactive) |  |  | 
15 | CCCC[C@@H]1C[C@H]1[C@@H](NP(=O)(c1ccccc1)c1ccccc1)c1ccc(Cl)cc1 | 0.156 (inactive) | -0.337 | 0.0345 | -2.17 (inactive) | 0.368 (inactive) | 0.316 (inactive) | 
16 | COc1cc2c(cc1O)C(C)N(C)CC2 (stereo not given) | -0.191 (inactive) | 0.229 | -0.563 | -0.569 (inactive) | -0.0732 (inactive) | 0.363 (inactive) | 
17 | C[C@H]1O[C@H]2C3=C(C(=O)[C@@H]4O[C@@H]4[C@@H]3O)[C@@H]1[C@@H]1[C@@H](C)OC=C3[C@@H](O)[C@H]4O[C@H]4C(=O)[C@]312 | -0.7 (inactive) | 0.938 | -1.58 | -0.276 (inactive) |  |  | 
18 | COC(=O)[C@@]1(Cc2ccccc2)[C@H]2c3cc(C(=O)N(C)C)n(C)c3C[C@H]2CN1C(=O)c1ccccc1 | 0.0028 (inactive) | -0.0822 | -0.731 | -6.38 (inactive) | -0.344 (inactive) | -0.428 (inactive) | 
19 | Cc1c(OC(C)C(=O)NCC2CCC(C(=O)O)CC2)ccc2c1oc(=O)c1ccccc12 (stereo not given) |  |  |  |  |  |  | inactive
20 | COC(=O)C1(C)C=C2C(=C(C)C(=O)C2C)CN1 (stereo not given) | -0.309 (inactive) | -0.628 | -1.06 | -3.26 (inactive) | 0.414 (inactive) | 0.354 (inactive) | 
21 | CCOc1ccc(-n2c(SCC(N)=O)nc3c(c2=O)SCC3)cc1 |  |  |  |  |  |  | inactive
22 | COc1ccccc1-c1cc(C(F)(F)F)nc(S(=O)(=O)CCCC(=O)O)n1 |  |  |  |  |  |  | inactive
